Test results from PubChem BioAssay (NCI).
“And” between values parts separate entries of the source, which are not always exact repeats. Equal values may be shown once. This is part of a sample that, as a whole, favours compounds with a hit. Of some 83,000 tested, about 20% had one in any assay.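 In brief: 96-well plates, 48 h treatment, single concentration, percent growth endpoint.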 Unmarked numbers belong to inactive results. The source made the active and inactive calls. The calls were made as follows: active = growth percent below 10; inactive = the rest.

Each molecule was assayed on MDA-MB-468 breast (assay: NCI-60 one-dose screen, 48 h (100 = growth as untreated, 0 = no growth, -100 = all killed)). Settings: 10 µM unless noted.

| SMILES | growth |
| --- | --- |
| CCCCCCCCCC[N+](C)(C)N | 55.1% |
| COc1c(O)cc2oc3cc(O)c(CC=C(C)C)c(O)c3c(=O)c2c1CC=C(C)C | 71.2% |
| CC(=O)Oc1c2c(nc3c1c1ccccc1n3Cc1ccccc1)-c1ccccc1C2 | 92.2% |
| C[N+]1(C)C2CC[C@@H]1CC(OC(=O)C(O)c1ccccc1)C2 (stereo not given in full) | 103% |
| CCN(CC)c1ccc(/C=N\NC(=O)c2cccc(Nc3ccnc(C(F)(F)F)c3)c2)c(O)c1 | 24.6% |
| O=C1c2cccc3c([N+](=O)[O-])ccc(c23)C(=O)N1CCCCl | -62.2% [100 µM] (active) |
| Cc1ccccc1-n1nnc(C(=O)Nc2nc3ccc(F)cc3s2)c1C | 32.8% |
| COc1ccc2sc(-n3nc4nc5n(c(=O)c4c3N)-c3ccccc3Sc3ccccc3-5)nc2c1 | 88.9% |
| Cc1cc(C)cc(NC(=O)Cn2nncc2CN2C(=O)CSC2=O)c1 | 97% |
| O=[N+]([O-])c1cccc([I+]c2ccccc2)c1 | 20.2% |
| C/C(=C\CCc1ccsc1)CC/C=C(\C)CCCN1CCN(CCO)CC1 | 7.83% (active) |
| COC(=O)c1c2c(c(C)[n+]([O-])c1C)C(=O)C(NCc1ccc(OC)cc1)=CC2=O | -6.29% (active) |
| CN(C)CCOC1(Cc2ccc(Cl)cc2Cl)CCC(C(C)(C)C)CC1 (stereo not given) | -77.6% (active) and -87.3% (active) |
| COc1ccc(-c2cc(-c3cccnc3)nc3sc4c(=O)n(-c5ccc(C)cc5)cnc4c23)cc1OC | 93.7% |
| NS(=O)(=O)c1ccc(Nc2nc(N/N=C/c3ccc([N+](=O)[O-])cc3)nc(Nc3ccccc3)n2)cc1 | 1.11% (active) |
| O=C(O)Cc1cccc(=O)c(O)c1C(=O)O | 105% |
| CCOC(=O)C(=O)CC(=O)N1C(=S)NC(=O)C1CC(C)C (stereo not given) | 85.1% |
| Cc1nc2sc(C(=O)Nc3ccccc3)c(N)c2cc1C(=O)c1ccc(C(F)(F)F)cc1 | 107% |
| O=C(CN1CCN(c2cc3c(cc2F)c(=O)c(C(=O)O)cn3C2CC2)CC1)Nc1nc(-c2ccc(Cl)cc2)cs1 | 21.7% |
| Cc1nnc2c3nnc(-c4ccc(Cl)cc4)n3c3ccccc3n12 | 100% |

| SMILES | growth |
| --- | --- |
| O=C1CCCCN1CCCCC#Cc1cccc(C#Cc2cccnc2)c1 | 73.8% |
| COc1cccc2c1C(=O)c1c(O)c3c(c(O)c1C2=O)C[C@](O)(C(=O)CO)C[C@H]3O[C@@H]1C[C@@H](NC(=O)CCCCCN(C)C2(c3ccc(F)cc3)CC3CCC2C3)[C@H](O)[C@@H](C)O1 (stereo not given in full) | 4.63% (active) |
| Nc1nc(Nc2ccccc2SSc2ccccc2Nc2nc(N)nc(-c3ccc(C(F)(F)F)cc3)n2)nc(-c2ccc(C(F)(F)F)cc2)n1 | 132% |
| CCCCCCCCCCCCCCCCN(C(C)c1ccccc1)S(=O)(=O)c1ccc(OC)c(N)c1 (stereo not given) | 119% |
| N#Cc1cccc(NC(=O)c2cc(-c3ccc(F)cc3F)ccc2O)c1 | -4.46% (active) and -3.84% (active) |
| CC(=O)Nc1cscc1NC(C)=O | 95.1% |
| CN1CCc2c(sc3ncnc(N/N=C/c4ccc(Cl)c(Cl)c4)c23)C1 | -26.6% (active) |
| O=C(CCCCCCN1CC(=O)N2[C@@H](c3cccs3)c3[nH]c4ccccc4c3C[C@H]2C1=O)NO | 41.6% |
| NS(=O)(=O)c1ccc(C(=O)N=Nc2c(O)[nH]c3ccc(Cl)cc23)cc1 | 110% |
| O=C(Nc1cccc(-n2ccc3c(NC(=O)c4ccccc4)nccc32)c1)c1ccc(N2CCOCC2)c(C(F)(F)F)c1 | -2.66% (active) |
| CC(C)(C)c1ccc(C(O)CCCN2CCC(C(O)(c3ccccc3)c3ccccc3)CC2)cc1 (stereo not given) | -97.1% (active) |
| COc1ccc(C2=NN(C(=O)c3cc(-c4ccc(C)cc4)nc4ccccc34)C(c3cc(-c4ccccc4)nn3-c3ccccc3)C2)cc1 (stereo not given) | 98.1% |
| CC(=O)Nc1ccc(-n2cnc3cc(-c4ccc(OCCN5CCCCC5)cc4)ccc32)cc1 | 115% |
| CN1CCN(CC#CCNC(=O)[C@]23CCC(C)(C)C[C@H]2C2=CC[C@@H]4[C@@]5(C)Cc6c([nH]c7ccccc67)C(C)(C)[C@@H]5CC[C@@]4(C)[C@]2(C)CC3)CC1 | 91.2% |
| CC(=O)Nc1nc(C)c(-c2csc(Nc3ccccc3)n2)s1 | 4.66% (active) |
| CN1C(=O)N(C)C2C1NN=c1s/c(=C\c3ccccc3)c(=O)n12 (stereo not given) | 23.8% |
| O=c1n(CC2CO2)c(=O)n(CC2CO2)c(=O)n1CC1CO1 (stereo not given) | 56.7% |
| NC(=O)c1ccc(NC(=O)c2oc3ccccc3c2-c2cnn(-c3ccccc3)c2)cc1 | 24.2% [50 µM] |
| COC(OC)c1ccccc1 | 107% |
| ClC1=C(Cl)C(Cl)=C(Cl)C1=Cc1ccccc1 | -80.7% (active) |
